The source made the active and inactive calls.
Columns and labels:
[1] = tested on: Human papillomavirus type 1a protein E7 (residues 44-93); test: HPV1a E7 fragment binders on microarrays, primary screen, biochemical, small-molecule microarray, residues 44-93, 635 nm fluorescence (AID 1108); settings: small-molecule microarray binding, fluorescence 635 nm; higher = more signal;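 note: E7 fragment applied at 1 µg/mL in TBST for 1 h at 4 C; score combines spot fluorescence with its signal to noise ratio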
[2] = modulators of HCV replicon luciferase signal, primary screen, HCV replication inhibitor project, Huh7 cells, luciferase reporter (AID 1109); settings: 48 h, higher = more signal;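 note: huh7 hepatoma cells harbouring a luciferase neomycin HCV replicon reporter; luciferase luminescence as measure of HCV replicon replication; test concentration not given here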
[3] = molecular target: Left-right determination factor 2 (Homo sapiens) (UniProt O00292); test: LEFTY2 binders on small-molecule microarrays, primary screen, biochemical, small-molecule microarray, 635 nm fluorescence scan (AID 1110); settings: LEFTY2 binding, higher = more signal
[4] = molecular target: Calmodulin-1 (Homo sapiens) (UniProt P0DP23); test: CALM1 binders on microarrays, EGTA buffer, profiling panel, biochemical, small-molecule microarray, Cy5-labelled CALM1 (AID 1111); settings: Cy5-CALM1 binding fluorescence, higher = more signal;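 note: labelled calmodulin applied in Tris saline Tween buffer holding calcium plus EGTA and DTT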
[5] = molecular target: Calmodulin-1 (Homo sapiens) (UniProt P0DP23); test: calcium-bound CALM1 binders on microarrays, profiling panel, artefact control for SMM control-protein annotation, biochemical, small-molecule microarray, Cy5-labelled CALM1, plus calcium (AID 1112); settings: Cy5-CALM1 binding fluorescence, higher = more signal;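 note: score merges spot fluorescence with signal to noise from triplicate slides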
[6] = small-molecule microarray binders of probe aWnt5a, primary screen, biochemical, biotinylated probe, 635/667 nm fluorescence (AID 1113); settings: higher = more signal;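 note: score merges 667 nm fluorescence intensity with signal-to-noise per printed feature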
[7] = small-molecule microarray binders of probe aShh, primary screen, biochemical, biotinylated probe, 635/667 nm fluorescence (AID 1114); settings: higher = more signal;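 note: probe is biotin-labelled aShh protein from a stem cell growth factor screen; measures binding of labelled protein to compounds printed on the slide; score merges feature fluorescence at 667 nm with signal-to-noise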
[8] = small-molecule microarray binders of probe aNog, primary screen, biochemical, biotinylated probe, 635/667 nm fluorescence (AID 1115); settings: higher = more signal;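 note: probe is biotinylated aNog protein used at 0.15 µg/mL for 1 h at 4 C; z-score combines 667 nm fluorescence of each spot with its signal to noise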
[9] = molecular target: Torsin-1A-interacting protein 1 (Homo sapiens) (UniProt Q5JTV8); test: LAP1 binders from COS7 cell lysate, primary screen, small-molecule microarray, 635/667 nm fluorescence (AID 1116); settings: COS7-hLAP1 lysate binding, 635 nm fluorescence, higher = more signal
[10] = molecular target: Alpha-bungarotoxin (Bungarus multicinctus) (UniProt P60615); test: alpha-bungarotoxin binders on microarray, profiling panel, artefact control for SMM control protein annotation, biochemical, small-molecule microarray, Alexa647 label, 635/667 nm fluorescence (AID 1117); settings: alpha-BTX-A647 binding fluorescence, higher = more signal
Albumin (Bos taurus) = Albumin (Bos taurus) (UniProt P02769); test: bovine serum albumin binders on microarray, profiling panel, artefact control for SMM control protein annotation, biochemical, small-molecule microarray, Alexa647 label, 635/667 nm fluorescence (AID 1118); settings: BSA-A647 binding, fluorescence 635 nm, higher = more signal;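 note: score merges 667 nm emission intensity and signal-to-noise per printed compound spot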
[11] = small-molecule microarray binders of probe aXIP, primary screen, biochemical, NeuroSMM set, 635/667 nm fluorescence (AID 1119); settings: higher = more signal, called active from +8 up or from −8 down;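 note: probe is the protein aXip251-270 applied at 1 µg/mL to compound-printed slides; binding of probe to printed compounds measured as 667 nm fluorescence plus signal to noise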
[12] = small-molecule binders of probe aNOTCH3, primary screen, biochemical, small-molecule microarray, 635/667 nm fluorescence (AID 1120); settings: higher = more signal;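 note: probe is a biotin-tagged antibody raised against NOTCH3 rather than NOTCH3 protein; score merges spot fluorescence near 667 nm with spot signal to noise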
[13] = small-molecule binders of probe aNOTCH2, primary screen, biochemical, small-molecule microarray, 635/667 nm fluorescence (AID 1121); settings: higher = more signal;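 note: score merges feature fluorescence read at 667 nm with its signal to noise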
[14] = molecular target: Carbonic anhydrase 2 (Homo sapiens) (UniProt P00918); test: CAII small-molecule binders, profiling panel, biochemical, small-molecule microarray, Alexa647-labelled CAII (AID 1122); settings: CAII-A647 binding fluorescence, higher = more signal
[15] = COS7 lysate on small-molecule microarray, probe aHis, 635 nm (AID 1123); settings: COS7 cell lysate, fluorescence, higher = more signal;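 note: z-score combines 667nm fluorescence intensity with signal-to-noise per printed compound spot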
[16] = compound binding in COS7 lysate, probe aLAP1, primary screen, cell lysate, small-molecule microarray (AID 1124); settings: probe aLAP1, fluorescence, higher = more signal;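 note: lysate comes from COS7 cells expressing LAP1 and is applied at 0.3 µg/mL; score merges spot fluorescence near 667 nm with signal-to-noise over triplicate slides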
Sam68 (KHDRBS1) = test: Sam68 small-molecule binders, primary screen, biochemical, small-molecule microarray, 635 nm fluorescence (AID 1125); settings: small-molecule microarray binding, higher = more signal;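 note: score merges 667 nm channel intensity with signal to noise over triplicate slides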
[17] = tested on: Chordin-like protein 2 (CHRDL2); test: CHRDL2 small-molecule binders, primary screen, biochemical, small-molecule microarray, 635 nm fluorescence (AID 1126); settings: small-molecule microarray binding, fluorescence 635 nm; higher = more signal;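 note: printed compound slides probed with Chrdl2 protein at 4 µg/mL for 1 h at 4 C; score merges 667 nm emission intensity with signal to noise over three replicate slides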
[18] = molecular target: Concanavalin-A (Canavalia ensiformis) (UniProt P02866); test: ConA small-molecule binders, primary screen, artefact control for SMM control protein annotation, biochemical, small-molecule microarray, Alexa647 label, 635 nm (AID 1127); settings: ConA-A647 binding fluorescence, higher = more signal;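 note: z combines 667 nm emission intensity with signal-to-noise across three replicate slides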
Chain of Concanavalin-A (Canavalia ensiformis) (P02866 whole entry, looked up): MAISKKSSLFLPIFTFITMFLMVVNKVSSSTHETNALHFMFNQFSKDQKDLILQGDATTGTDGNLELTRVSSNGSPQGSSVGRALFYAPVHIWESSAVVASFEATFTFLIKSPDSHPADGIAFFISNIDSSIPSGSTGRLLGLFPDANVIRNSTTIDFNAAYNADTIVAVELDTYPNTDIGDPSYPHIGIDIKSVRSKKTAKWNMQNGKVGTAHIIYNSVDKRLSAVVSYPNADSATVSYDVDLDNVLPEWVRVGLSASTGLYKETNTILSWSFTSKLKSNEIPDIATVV

Chain of Torsin-1A-interacting protein 1 (Homo sapiens) (Q5JTV8 whole entry, looked up): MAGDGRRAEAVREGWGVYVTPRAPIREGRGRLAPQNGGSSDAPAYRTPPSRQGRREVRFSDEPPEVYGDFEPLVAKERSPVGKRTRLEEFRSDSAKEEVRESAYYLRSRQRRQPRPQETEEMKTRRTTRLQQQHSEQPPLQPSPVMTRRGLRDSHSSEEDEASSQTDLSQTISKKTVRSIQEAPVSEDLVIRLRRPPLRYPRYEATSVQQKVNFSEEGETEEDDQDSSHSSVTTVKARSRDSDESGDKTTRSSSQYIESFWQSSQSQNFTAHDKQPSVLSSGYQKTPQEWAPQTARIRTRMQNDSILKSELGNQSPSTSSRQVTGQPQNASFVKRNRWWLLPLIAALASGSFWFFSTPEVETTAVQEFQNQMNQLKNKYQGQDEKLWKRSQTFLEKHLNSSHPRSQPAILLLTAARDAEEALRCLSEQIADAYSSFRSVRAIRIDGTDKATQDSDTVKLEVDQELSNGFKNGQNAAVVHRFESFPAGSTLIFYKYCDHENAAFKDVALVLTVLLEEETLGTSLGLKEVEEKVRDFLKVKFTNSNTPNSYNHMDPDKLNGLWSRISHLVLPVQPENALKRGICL
Chain of Alpha-bungarotoxin (Bungarus multicinctus) (P60615 whole entry, looked up): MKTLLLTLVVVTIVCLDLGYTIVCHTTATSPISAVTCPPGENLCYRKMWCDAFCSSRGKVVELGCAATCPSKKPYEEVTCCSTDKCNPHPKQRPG
Chain of Left-right determination factor 2 (Homo sapiens) (O00292 whole entry, looked up): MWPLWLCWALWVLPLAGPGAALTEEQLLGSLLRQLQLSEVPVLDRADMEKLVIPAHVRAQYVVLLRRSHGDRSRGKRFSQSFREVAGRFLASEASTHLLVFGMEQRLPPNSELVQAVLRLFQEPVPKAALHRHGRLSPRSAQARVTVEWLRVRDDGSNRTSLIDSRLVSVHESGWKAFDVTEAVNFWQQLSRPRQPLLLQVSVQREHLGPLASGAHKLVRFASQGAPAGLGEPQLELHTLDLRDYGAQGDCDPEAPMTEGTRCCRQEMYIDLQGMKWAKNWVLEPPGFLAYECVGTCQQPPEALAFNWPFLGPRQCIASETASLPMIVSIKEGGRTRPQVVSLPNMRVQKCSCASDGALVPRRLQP
Chain of Albumin (Bos taurus) (P02769 whole entry, looked up): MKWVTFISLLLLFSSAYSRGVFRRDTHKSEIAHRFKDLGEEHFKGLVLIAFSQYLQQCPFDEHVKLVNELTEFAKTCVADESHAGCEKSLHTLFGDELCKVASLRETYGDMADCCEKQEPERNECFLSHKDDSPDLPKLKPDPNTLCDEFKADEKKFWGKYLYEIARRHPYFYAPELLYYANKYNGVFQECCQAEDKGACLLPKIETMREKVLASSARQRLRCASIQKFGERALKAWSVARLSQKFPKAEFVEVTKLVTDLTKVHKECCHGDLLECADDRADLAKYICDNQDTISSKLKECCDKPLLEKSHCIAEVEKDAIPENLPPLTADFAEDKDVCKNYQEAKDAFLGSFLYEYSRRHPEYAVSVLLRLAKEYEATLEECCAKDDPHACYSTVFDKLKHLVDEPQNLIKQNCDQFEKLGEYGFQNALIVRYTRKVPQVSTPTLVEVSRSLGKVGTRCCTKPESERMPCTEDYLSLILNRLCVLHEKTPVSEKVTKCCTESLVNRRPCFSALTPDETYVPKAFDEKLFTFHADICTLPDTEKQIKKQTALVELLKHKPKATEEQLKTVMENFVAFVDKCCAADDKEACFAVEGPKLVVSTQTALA

SMILES | composite z-score [1] | z-score [2] | composite z-score [3] | composite z-score [4] | composite z-score [5] | composite z-score [6] | composite z-score [7] | composite z-score [8] | composite z-score [9] | composite z-score [10] | composite z-score (Albumin (Bos taurus)) | composite Z-score [11] | composite z-score [12] | composite z-score [13] | composite z-score [14] | composite z-score [15] | composite z-score [16] | composite z-score (Sam68 (KHDRBS1)) | composite z-score [17] | composite z-score [18]
COc1ccc([Si](C)(C)[C@H]2[C@H](CC(=O)N3Cc4ccccc4C[C@H]3CO)O[C@@]3(C(=O)N(C)c4c(Br)cc(C)cc43)[C@@H]2C)cc1 | 1.31 | -5.13 | 0.205 | 0.0634 | -0.113 | -0.102 | -0.164 | -0.238 | 0.656 | 0.803 | 0.238 | 0.298 (inactive) | 0.0643 | -0.164 | 0.0971 | 0.787 | 0.152 | 1.1 | 0.7 | 1.06
COc1ccc(CCNC(=O)[C@@H]2c3ccccc3C(=O)N(Cc3ccccc3OC)[C@H]2c2ccc(CO)cc2)cc1 | 1.16 | -1.27 | -0.321 | 0.527 | -0.103 | -0.0398 | -0.423 | 0.938 | 0.966 | 0.75 | 0.454 | 0.511 (inactive) | -0.176 | -0.0068 | 0.533 | 1.59 | 0.886 | 1.28 | -0.246 | 0.792
CC(=O)c1ccc(C(O)C2C=CC3C(=O)N(c4ccccc4)C(=O)C3N2Nc2ccc(C(C)C)cc2)cc1 (stereo not given) | 0.637 | -0.674 | 0.438 | 0.889 | 0.0603 | -0.0519 | 0.0278 | 1.7 | 0.415 | 0.859 | 0.0031 | -0.275 (inactive) | 0.247 | 0.216 | 0.666 | 1.97 | 0.463 | 1.13 | -0.185 | 1.13
CN(C)CCCC[C@@H]1NC(=O)[C@H]2C[C@@H](C(=O)O)[C@@H](c3ccc(O)cc3)N2C1=O | 1.55 | -0.0575 | 1.62 | 2.44 | 1.23 | 0.866 | 1.5 | 3 | 4.54 | 3.2 | 0.705 | 3.89 (inactive) | 1.65 | 0.68 | 0.946 | 4.01 | 1.31 | 1.33 | 1.48 | 1.24
N#Cc1ccc(-c2cccc(=O)o2)cc1 | 0.561 | -0.0585 | 0.0266 | -0.179 | -0.564 | -0.0383 | -0.349 | 0.119 | -0.102 | 0.26 | 0.341 | -0.0662 (inactive) | 0.0426 | -0.0928 | 0.0483 | 0.365 | -0.0816 | 0.808 | 0.252 | 0.411
CCOC(=O)C[C@H]1[C@H](OC(=O)Cc2ccc3c(c2)OCO3)[C@@H](NC(=O)c2ccc3ccccc3n2)c2cc(OCCCO)ccc2N1C(=O)Cc1ccc(OC)cc1 | 0.751 | -1.39 | 0.394 | 0.436 | 0.137 | -0.124 | 0.0723 | -0.0184 | 0.6 | 0.597 | 0.635 | 0.378 (inactive) | 0.169 | -0.0286 | 0.276 | 0.654 | 0.0887 | 0.91 | -0.17 | 0.774

Source: PubChem BioAssay
